# In PubChem BioAssay AID1986 (Sanford-Burnham Center for Chemical Genomics, 2009):
# The campaign covered roughly 290,000 compounds. About 890 (0.31%) were called active. The sample holds actives, similar compounds and a random draw of the others, so the mix is not that of the screen. Cut-off read from the data, not from the text of the source: active = inhibition mostly above about 52% (no sharp cut-off); inactive = mostly below about 76%.
# Assay: cell-free HIV fusion peptide-binding blockers – biochemical, uHTS, fluorescence dequenching, primary screen (AID 1986)
# Conditions: 30 min, stronger effect = higher value
# [1] = measured here: repeat confirmation average inhibition, at 18.6 µM
Compound,inhibition (at 20 µM),inhibition [1]
NC1=CC(=O)c2cccc3cccc1c23,64% (active),63.9%
Cc1cc(C)n(-c2nc3ccccc3c(=O)n2OCC(=O)OCc2ccccc2)n1,-0.4% (inactive),
Cc1ccc(C(=O)NCc2ccc3c(c2)OCO3)c(C)c1,0.4% (inactive),
CCN(CC)Cc1c(O)ccc2c1O/C(=C\C=C\c1ccccc1)C2=O,116% (active),143%
CCOc1ccccc1N(CC(=O)NCCc1ccccc1)C(=O)CCC(=O)Nc1ccccn1,0% (inactive),
O=C(CSc1nnc(C2CCCCC2)o1)Nc1ccccc1Cl,2.8% (inactive),
CCCCCC/C(C)=C1/SC(=S)NC1=O,24.4% (inactive),
CCN(CC)c1nc2n(c(=O)n1)CCN2CC,2.4% (inactive),
COc1cccc(-c2c(C(=O)N/N=C(\C)COc3ccccc3)nnn2-c2nonc2N)c1,-1.6% (inactive),
COc1cc(/C=N/N=C2/NC(=O)C(CC(=O)O)S2)ccc1OCc1cccc(Cl)c1 (centres undefined),47.1% (inactive),
Cc1ccc(S(=O)(=O)N(CC(=O)Nc2ccccc2C(=O)O)c2cccc(Cl)c2C)cc1,52% (active),
COc1ccc(OC)c(/C=N/NC(=O)CNC(=O)c2cccc3ccccc23)c1,-1.3% (inactive),
COc1cc(/C=C2\C(=N)N3N=C(S(C)(=O)=O)SC3=NC2=O)ccc1OS(=O)(=O)c1ccc(C)cc1,76.5% (active),
COc1ccc(/C=C2\SC(=N)N(c3nccs3)C2=O)cc1OC,13.9% (inactive),
CC(=O)Nc1ccc(S(=O)(=O)/N=C2/NC(=O)/C(=C\c3ccco3)S2)cc1,41.2% (inactive),
Cc1ccc(C(=O)Nc2ccc(Oc3ccc(C(=O)O)c(C(=O)O)c3)cc2)cc1C,17.4% (inactive),
COc1cc(/C=C2\SC(=Nc3ccccc3)NC2=O)cc(Cl)c1O,90% (active),60.8%
O=S(=O)(O)c1cccc(N=Nc2c(O)ccc3ccccc23)c1,10.9% (inactive),
O=C(Nc1cccc(-c2nc3cc(Cl)ccc3o2)c1)C1CCCO1 (centres undefined),1% (inactive),
CN(C)c1ccc(/C=C(/C#N)C(=O)NCc2ccccc2)o1,134% (inactive),
Cc1cc(C)cc(NC(=O)c2cccn2-c2ncc(C(F)(F)F)cc2Cl)c1,2.6% (inactive),
CC1CCCN(S(=O)(=O)c2ccc([N+](=O)[O-])cc2)C1 (centres undefined),1.5% (inactive),
COc1ccccc1OCC(=O)Nc1ccc(S(=O)(=O)Nc2onc(C)c2C)cc1,-0.4% (inactive),
Cc1c(C(=O)O)sc2nc(/C=C/c3cccc(F)c3)[nH]c(=O)c12,27.7% (inactive),
C=CCn1cc(/C=C/c2cc[n+](C)cc2)c2ccccc21,185% (inactive),
NC(=S)Nc1ccc(Cl)cc1Cl,-1.7% (inactive),
